PubChem BioAssay AID720690 (Broad Institute, 2013)
Entries with a potency or affinity are not part of this list. Active and inactive are the calls of the source.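 Rule for the calls: active = every repeat run showing a signal drop whose fitted half-maximal concentration is at most twice the top tested concentration; inconclusive = repeat runs disagree, or flat partial drop, or poor fit; inactive = the rest.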

Assay: general mammalian cell viability loss – activator set, cherry-pick, cytotoxicity control for miR-122 modulator project, dose response (AID 720690)
Details: HEK293T viability, CellTiter-Glo luminescence, 48 h; series mostly up to 26 µM

| SMILES | outcome |
| --- | --- |
| CC(C)Oc1ccc(C(CCN)C2CCCCC2)cc1 (configuration not stated) | inactive |
| CCCC(=O)Nc1ccc2c(c1)C(=O)N(C)[C@H]1CC[C@H](CC(=O)NCCN3CCCCC3)O[C@@H]1CO2 | inactive |
| CC(C)c1ccc(CNC(=O)CSCC(=O)Nc2ccc3ccccc3c2)cc1 | inactive |
| Cc1cccc(NC(=O)Nc2ccc3c(c2)C(=O)N(C)[C@H]2CC[C@@H](CC(=O)NCc4ccccc4Cl)O[C@H]2CO3)c1 | inactive |
| COC(=O)c1cc(NS(=O)(=O)c2ccc3c(c2)CCC(=O)N3)cc(C(=O)OC)c1 | inactive |
| CC(C)C(=O)Nc1ccc2c(c1)C(=O)N(C)[C@@H]1CC[C@H](CC(=O)N[C@H](C)c3ccccc3)O[C@@H]1CO2 | inactive |
| CNC(=O)C[C@@H]1CC[C@@H]2[C@H](COc3ccc(NC(=O)c4cccc(OC)c4)cc3C(=O)N2C)O1 | inactive |
| COCC(=O)N(C[C@@H]1N[C@H](CO)[C@H]1c1ccc(-c2cccnc2)cc1)C(C)C | inactive |
| CC(C)C(=O)Nc1ccc2c(c1)C(=O)N(C)[C@H]1CC[C@@H](CC(=O)NCc3ccccc3F)O[C@H]1CO2 | inactive |
| Cc1ccc(-c2nc(C(Cl)Cl)c3ccccc3n2)cc1 | inactive |
| Cc1cc(C(=O)Nc2cccc(O)c2)co1 | inactive |
| COc1cc(C(=O)Nc2ccc(S(=O)(=O)N3CCCCC3C)cc2)cc(OC)c1OC (configuration not stated) | inactive |
| CO[C@H]1CN(C)C(=O)c2cc(NC(C)=O)ccc2OC[C@@H](C)N(C(=O)CC2CC2)C[C@H]1C | inactive |
| CCCNC(=O)C[C@@H]1CC[C@@H]2[C@H](COc3ccc(NC(=O)Nc4ccccc4F)cc3C(=O)N2C)O1 | inactive |
| Cc1cc(CN(C)C(=O)c2cc(COc3ccc4ncccc4c3)on2)on1 | inactive |
| C[C@@H]1CN([C@H](C)CO)S(=O)(=O)c2ccc(/C=C/c3ccccc3)cc2O[C@@H]1CN(C)C(=O)c1cccnc1 | inactive |
| COc1cccc(C(=O)Nc2ccc3c(c2)C(=O)N(C)[C@H]2CC[C@H](CC(=O)NCc4ccc(F)cc4)O[C@@H]2CO3)c1 | inactive |
| CNC(=O)C[C@@H]1CC[C@@H]2[C@@H](COc3ccc(NC(=O)c4cccc(OC)c4)cc3C(=O)N2C)O1 | inactive |
| C=CCc1c(OC)ccc2ccc(=O)oc12 | inactive |

| SMILES | outcome |
| --- | --- |
| O=C(C1CCCC1)N1C[C@H]2[C@@H](c3ccccc31)[C@H](CO)N2C(=O)Nc1cccc(F)c1 | inactive |
| COCC(=O)NC[C@H]1N[C@H](CO)[C@H]1c1ccc(C2=CCCC2)cc1 | inactive |
| COc1ccc(C#Cc2ccc3c(c2)O[C@@H](CN(C)C(=O)CN2CCOCC2)[C@@H](C)CN([C@H](C)CO)S3(=O)=O)cc1 | inactive |
| c1ccc(-c2nnc3n2CCCC3)cc1 | inactive |
| CCNC(=O)C[C@@H]1CC[C@H]2[C@@H](COc3ccc(NC(=O)c4ccc(C(F)(F)F)cc4)cc3C(=O)N2C)O1 | inactive |
| C/C=C/c1ccc([C@@H]2[C@@H](CN(C)C(=O)CC)N(C(=O)NC(C)C)[C@H]2CO)cc1 | inactive |
| CN(C)CCCNC(=O)C[C@H]1CC[C@H]2[C@H](COc3ccc(NS(C)(=O)=O)cc3C(=O)N2C)O1 | inactive |
| CNC(=O)C[C@@H]1CC[C@@H]2[C@@H](COc3ccc(NC(=O)NC(C)C)cc3C(=O)N2C)O1 | inactive |
| O=C(Cn1c(=O)c2ccccc2n(CC(=O)N2CCCCC2)c1=O)N1CCCCC1 | inactive |
| CSc1cccc(NS(=O)(=O)c2ccccc2)c1 | inactive |
| CC(C)CC#Cc1ccc2c(c1)O[C@H](CN(C)C(=O)c1cnccn1)[C@H](C)CN([C@@H](C)CO)S2(=O)=O | inactive |
| CCCCNC(=O)Nc1nnc(-c2ccc(OCC)cc2)o1 | inactive |
| CCCNC(=O)C[C@@H]1CC[C@@H]2[C@@H](COc3ccc(NC(=O)Nc4ccccc4F)cc3C(=O)N2C)O1 | inactive |
| O=C(Nc1ccccc1N1CCN(C(=O)c2ccc(Cl)cc2)CC1)c1cccnc1 | inactive |
| C[C@@H]1CN([C@H](C)CO)S(=O)(=O)c2ccc(C3=CCCC3)cc2O[C@@H]1CN(C)C(=O)C1CCOCC1 | inactive |
| CCCCCn1c(=O)[nH]c2cc(C(=O)NCCN3C(C)CCCC3C)ccc2c1=O (configuration not stated) | inactive |
| CN1CCN(C(=O)C[C@H]2CC[C@@H]3[C@H](COc4ccc(NC(=O)c5cccs5)cc4C(=O)N3C)O2)CC1 | inactive |
| CCCNC(=O)C[C@@H]1CC[C@@H]2[C@H](COc3ccc(NC(=O)c4cc(F)cc(F)c4)cc3C(=O)N2C)O1 | inactive |
